A short description of test [1]: qHTS assay to identify small molecule agonists of the RXR signaling pathway - cell viability counter screen (AID 1159529). Note: nearly all actives have a fitted effect of over 50% in size. Note: potency is the fitted concentration of half-maximal effect. The essentials: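 CellTiter-Glo luminescence gave viability in the wells also read for beta-lactamase. Cells (RXR-alpha-UAS-bla HEK 293T, 2% charcoal-stripped FBS medium) had 5 hr plating, then 16 hr compound exposure at 37 C; tetraoctyl ammonium bromide served as positive control.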
A general note: qHTS replaces the single test concentration by a dilution series.

Test [2] is described as follows: qHTS assay to identify small molecule antagonists of the retinoid acid receptor (RAR) signaling pathway - cell viability counter screen (AID 1159551). Note: nearly all actives have a fitted effect of over 35% in size. Note: potency is the fitted concentration of half-maximal effect. The essentials:
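Retinol-stimulated (1 uM final) C3RL4 cells, compound 6 h, 37 C; readout CellTiter-Glo luminescence (ATP) after 30 min RT incubation.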

Test [3] can be described thus: qHTS assay to identify small molecule antagonists of the retinoic acid receptor (RAR) signaling pathway (AID 1159552; note: nearly all actives have a fitted effect of over 50% in size; note: potency is the fitted concentration of half-maximal effect). Put shortly:
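Luminescent RARE reporter read-out in C3RL4 cells: 6 hr co-treatment at 37 C of test compounds with retinol at 1 uM final. Cells plated overnight beforehand; luciferase reagent incubated 30 min at room temperature before reading.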

A short description of test [4]: qHTS assay to identify small molecule agonists of the retinoic acid receptor (RAR) signaling pathway (AID 1159553). Note: potency is the fitted concentration of half-maximal effect. Put shortly: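 Reporter readout comes from luciferase under RARE control in C3RL4 cells; compound exposure lasts 6 hr at 37 C in 5% CO2, and luminescence is recorded following a 30 min room-temperature incubation with reagent.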
Test [5] is described as follows: qHTS assay to identify small molecule antagonists of the estrogen related receptor (ERR) signaling pathway from Tox21 library - cell viability counter screen (AID 1224834). Note: nearly all actives have a fitted effect of over 30% in size. Note: potency is the fitted concentration of half-maximal effect. The essentials: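 After 17.5 h of compound exposure at 37 C, ERR cells are incubated with CellTiter-Fluor for 30 min and fluorescence intensity serves as the viability measure.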
The target of test [6] is Luciferin 4-monooxygenase (Photinus pyralis) (UniProt P08659). The experiment in a line: qHTS assay to identify small molecule inhibitors of firefly luciferase (AID 1224835). Note: nearly all actives have a fitted effect of over 25% in size. Note: potency is the fitted concentration of half-maximal effect. Put shortly: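 Inhibition of purified Photinus luciferase is measured by luminescence. Substrate levels (D-luciferin, ATP) sit at their KM values. Each compound is tested in a concentration series.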

A short description of test [7]: qHTS assay to identify small molecule agonists of the constitutive androstane receptor (CAR) signaling pathway - cell viability counter screen (AID 1224836). Note: nearly all actives have a fitted effect of over 45% in size. Note: potency is the fitted concentration of half-maximal effect. Put shortly:
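Cell viability multiplexed with the CAR agonist screen: CellTiter-Fluor fluorescence after 23 hr at 37 C. HepG2-CYP2B6-hCAR cells got compounds at 15 concentrations with PK11195 at 0.75 uM final.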

Test [8] in a line: qHTS assay to identify small molecule antagonists of the constitutive androstane receptor (CAR) signaling pathway - cell viability counter screen (AID 1224837). Note: nearly all actives have a fitted effect of over 45% in size. Note: potency is the fitted concentration of half-maximal effect. Put shortly:
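Counter screen run in HepG2-CYP2B6-hCAR cells: 4 hr settle, compound titration (15 concentrations) with 50 nM CITCO, 23 hr at 37 C/5% CO2, CellTiter-Fluor fluorescence.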

For test [9], the target named is Nuclear receptor subfamily 1 group I member 3 (Homo sapiens) (UniProt Q14994). The experiment in a line: qHTS assay to identify small molecule antagonists of the constitutive androstane receptor (CAR) signaling pathway (AID 1224838).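 Note: HepG2 cells stably expressing hCAR with CYP2B6 luciferase reporter stimulated by CITCO; nearly all actives have a fitted effect of over 40% in size.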 Note: potency is the fitted concentration of half-maximal effect. The essentials:
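Cell line: HepG2 double-stable for hCAR and CYP2B6-2.2kb reporter. Agonist: CITCO, 50 nM final. Compounds: 15 concentrations, 24 h, 37 C. Detection: ONE-Glo luminescence.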

Test [10] shares this target. The test is described as follows: qHTS assay to identify small molecule agonists of the constitutive androstane receptor (CAR) signaling pathway (AID 1224839).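 Note: HepG2 cells stably carrying human CAR and a CYP2B6 luciferase reporter; series mostly up to about 92 µM; nearly all actives have a fitted effect of over 15% in size.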 The essentials: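 Luminescent ONE-Glo read-out after 24 hr, 37 C exposure of double-stable HepG2-CYP2B6-hCAR reporter cells to a 15-point compound series, in the presence of 0.75 uM PK11195 (final).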
Test [11] can be described thus: qHTS assay to identify small molecule antagonists of the estrogen related receptor signaling pathway with the pleiotropic PPARgamma coactivator (PGC) from Tox21 10K library - cell viability counter screen (AID 1224840; active = well fitted cell-killing curve with a large enough effect in the repeat runs, not every such curve was filed as active; note: nearly all actives have a fitted effect of over 40% in size; note: potency is the fitted concentration of half-maximal effect). The essentials:
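Following seeding of 2,000 PGC/ERR cells/well and 6 hours' incubation, test compounds were delivered in DMSO. The plates then sat 17.5 hours at 37 C before a fluorogenic live-cell protease reagent (CellTiter-Fluor) was read after 30 min.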

Test [12] is described as follows: qHTS assay to identify small molecule antagonists of the estrogen related receptor signaling pathway with the pleiotropic PPARgamma coactivator (PGC) from Tox21 10K library (AID 1224841; call rule not given here; note: actives are mostly falling curves and most rising ones were filed inactive; nearly all actives have a fitted effect of over 50% in size; note: potency is the fitted concentration of half-maximal effect). Put shortly:
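qHTS antagonist format: PGC/ERR cells, 2k/well, compound in DMSO by pin transfer after 6 h attachment, 18 h treatment at 37 C, One-Glo luminescence read at 30 min.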

Test [13] can be described thus: qHTS assay to identify small molecule agonists of the estrogen related receptor signaling pathway with the pleiotropic PPARgamma coactivator (PGC) from Tox21 10K library (AID 1224842). Note: nearly all actives have a fitted effect of over 15% in size. Put shortly: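 Luminescence from One-Glo (30 min, room temperature) measured after PGC/ERR cells had 18 h at 37 C with pinned compound (23 nL in DMSO). Cells had been seeded at 2,000 per well and pre-incubated 6 h.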

Test [14] deals with Thyrotropin receptor (Homo sapiens) (UniProt P16473). The experiment in a line: qHTS assay to identify small molecule agonists of the thyroid stimulating hormone receptor (TSHR) signaling pathway (AID 1224843; calls by dose curve; note: nearly all actives have a fitted effect of over 45% in size). The essentials:
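HEK293 cells stably bearing the thyrotropin receptor were plated at 800 cells/well and challenged with compound (30 min, RT). Accumulated cAMP was quantified via cAMP-d2 competing for cryptate-tagged antibody.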

Test [15] can be described thus: qHTS assay to identify small molecule antagonists of the estrogen related receptor (ERR) signaling pathway - cell viability counter screen (AID 1224818). Note: series mostly up to about 46 µM. The essentials: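 After a 6 h pre-incubation, ERR cells were dosed by pin tool with compounds, positive/negative controls or DMSO alone. Following 17.5 h at 37 C and 30 min with CellTiter-Fluor, fluorescence was recorded.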

Test [16] is described as follows: qHTS assay to identify small molecule antagonists of the estrogen related receptor signaling pathway with the pleiotropic PPARgamma coactivator (PGC) cell viability counter screen (AID 1224822; note: series mostly up to about 46 µM). Put shortly:
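PGC/ERR cells were plated at 2,000 per well and allowed 6 h to settle before compound addition. Following 17.5 h at 37 C, CellTiter-Fluor reagent was added and fluorescence was read 30 min later.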

Records with an inconclusive call do not appear. Unmarked numbers belong to inactive results. The source made the active and inactive calls. Unless noted, calls come from the whole dose curve; as a rule, active = well fitted curve in the direction sought with a large enough effect in the repeat runs; inconclusive = weak or mixed curves; inactive = no such curve, though single readings can be large; an effect the other way counts as inactive or inconclusive.

Chain of Thyrotropin receptor (Homo sapiens) (P16473 whole entry, looked up): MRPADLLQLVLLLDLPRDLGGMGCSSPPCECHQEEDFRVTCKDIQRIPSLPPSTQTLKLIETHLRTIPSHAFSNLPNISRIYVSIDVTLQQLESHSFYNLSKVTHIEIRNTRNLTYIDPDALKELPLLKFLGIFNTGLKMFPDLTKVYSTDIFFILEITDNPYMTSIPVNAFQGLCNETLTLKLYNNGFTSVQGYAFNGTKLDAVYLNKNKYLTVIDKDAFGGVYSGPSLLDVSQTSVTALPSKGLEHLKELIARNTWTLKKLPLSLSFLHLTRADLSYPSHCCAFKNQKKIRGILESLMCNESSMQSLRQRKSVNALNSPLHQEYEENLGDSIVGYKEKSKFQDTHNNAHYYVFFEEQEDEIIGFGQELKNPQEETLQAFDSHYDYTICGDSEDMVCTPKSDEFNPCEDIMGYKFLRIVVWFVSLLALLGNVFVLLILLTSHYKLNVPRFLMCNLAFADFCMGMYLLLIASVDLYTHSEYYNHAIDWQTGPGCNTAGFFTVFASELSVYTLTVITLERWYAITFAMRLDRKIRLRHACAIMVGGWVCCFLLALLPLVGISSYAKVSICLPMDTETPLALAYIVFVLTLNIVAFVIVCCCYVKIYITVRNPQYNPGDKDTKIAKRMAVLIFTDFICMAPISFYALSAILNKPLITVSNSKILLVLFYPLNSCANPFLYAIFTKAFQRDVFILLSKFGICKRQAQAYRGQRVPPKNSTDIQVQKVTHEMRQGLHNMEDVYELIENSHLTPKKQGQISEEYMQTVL
Chain of Luciferin 4-monooxygenase (Photinus pyralis) (P08659 whole entry, looked up): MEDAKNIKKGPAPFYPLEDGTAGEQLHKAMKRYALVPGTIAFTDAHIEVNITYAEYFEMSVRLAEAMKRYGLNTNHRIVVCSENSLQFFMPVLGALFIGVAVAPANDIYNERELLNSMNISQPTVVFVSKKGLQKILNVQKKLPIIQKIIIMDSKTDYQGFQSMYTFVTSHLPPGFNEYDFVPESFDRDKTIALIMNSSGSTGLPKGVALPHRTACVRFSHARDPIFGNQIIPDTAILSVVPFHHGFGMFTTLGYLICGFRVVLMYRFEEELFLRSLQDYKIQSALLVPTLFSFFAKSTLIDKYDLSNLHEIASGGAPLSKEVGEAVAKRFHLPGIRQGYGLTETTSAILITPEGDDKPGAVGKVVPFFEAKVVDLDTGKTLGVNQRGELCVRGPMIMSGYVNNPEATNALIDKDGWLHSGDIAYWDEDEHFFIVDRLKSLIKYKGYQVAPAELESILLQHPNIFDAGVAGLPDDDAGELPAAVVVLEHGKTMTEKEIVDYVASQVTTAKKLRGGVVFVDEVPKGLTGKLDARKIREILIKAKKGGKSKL
Chain of Nuclear receptor subfamily 1 group I member 3 (Homo sapiens) (Q14994 whole entry, looked up): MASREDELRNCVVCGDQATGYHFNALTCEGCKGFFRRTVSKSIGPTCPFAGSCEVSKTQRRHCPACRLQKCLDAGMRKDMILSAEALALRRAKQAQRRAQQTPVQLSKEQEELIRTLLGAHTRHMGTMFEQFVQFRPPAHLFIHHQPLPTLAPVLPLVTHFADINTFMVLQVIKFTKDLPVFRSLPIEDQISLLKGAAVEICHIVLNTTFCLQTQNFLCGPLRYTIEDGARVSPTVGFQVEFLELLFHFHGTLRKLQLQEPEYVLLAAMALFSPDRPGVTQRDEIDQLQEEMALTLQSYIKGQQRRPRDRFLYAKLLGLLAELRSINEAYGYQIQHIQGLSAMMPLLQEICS

Consider `O=CNc1ccccc1`, for which the Potency result in test [1], in test [2], in test [3], in test [4], in test [5] and in test [6] was “inactive” each time. The Potency entry in test [7], in test [8], in test [9], in test [10], in test [11] and in [12] was “inactive” in each case. The Potency entry in [13] was “inactive”.
As for `O=C(Cl)c1c(Cl)cccc1Cl`, the Potency entry in [1], in test [2], in [3], in test [4], in test [5] and in test [6] was “inactive” each time. Moreover, the Potency result in test [7], in test [8], in [9], in test [10], in [11] and in [14] was “inactive” throughout.
For `O=[N+]([O-])c1cc[n+]([O-])cc1`, the Potency result in test [1], in [2], in [3], in test [4], in test [5] and in test [6] was “inactive” throughout. Also, the Potency result in [10] is “inactive”. Besides, the Potency in [7] and in test [8] was 30.6 µM (active) each time.
For the compound `c1ccc(CNCc2ccccc2)cc1`, the Potency result in [1], in test [2], in test [3], in test [4], in [5] and in [6] was “inactive” throughout. In addition, the Potency result in [7], in test [8], in [9], in test [10] and in [11] was “inactive” in each case.
On to `CCCCCCOC(=O)CCC`, for which the Potency entry in test [1], in test [2], in [3], in test [4], in test [5] and in [6] was “inactive” in each case. Besides, the Potency result in [7], in test [8], in test [9], in test [11] and in test [14] was “inactive” each time.
Regarding `O=C(O)C(c1ccc(Cl)cc1)c1ccc(Cl)cc1`, the Potency entry in test [1], in [2], in [3], in test [4], in test [5] and in test [6] was “inactive” each time. For the same compound, the Potency entry in test [7], in test [8], in [9], in test [10], in test [11] and in [12] was “inactive” throughout. Besides, the Potency result in test [13] and in test [14] was “inactive” each time.
For the compound `O=C(O)/C=C/c1cnc[nH]1`, the Potency result in [1], in [2], in test [3], in test [4], in [5] and in [6] was “inactive” in each case. Also, the Potency entry in test [7], in test [8], in [9], in test [10], in test [11] and in [14] was “inactive” throughout. In addition, the outcome in [15] and in test [16] was inactive.
As for `CC(C)(C)C1CCCCC1O` (centres undefined), the Potency result in [1], in test [2], in [3], in test [4], in test [5] and in test [6] was “inactive” in each case. Besides, the Potency result in [7], in test [8], in [9], in test [10] and in test [11] was “inactive” throughout.
As for `NC(N)=NN=C(/C=C/c1ccc([N+](=O)[O-])o1)/C=C/c1ccc([N+](=O)[O-])o1`, the Potency in test [1] was 8.49 µM (active); in [2], 13.3 µM (active); in test [3], 7.5 µM (active); in [4] it was 2.11 µM (active); in test [5], 2.98 µM (active); in [6] it was 27.5 µM (active). The Potency in test [7] is 3.35 µM (active); in test [8] it was 2.37 µM (active); in [9], 2.98 µM (active); in test [11], 2.98 µM (active); in [12] it was 6.68 µM (active). The Potency result in test [10], in test [13] and in test [14] was “inactive” in each case.
Consider `SC1CCCC1`, for which the Potency entry in test [1], in test [2], in [3], in test [4], in test [5] and in test [6] was “inactive” each time. For the same compound, the Potency result in test [7], in test [8], in test [11] and in [14] was “inactive” throughout.

Source of the values: PubChem BioAssay (Tox21).
